# Only some compounds are listed: those with a hit (about 2.6% of all), similar ones and a draw of the others.
# NR2F2 inh: blocks human COUP-TFII nuclear receptor | HEK293T NGFI-A luciferase reporter, luminescence | inhibition, % at 8.6 µM | actives 0.7% (n = 370,000);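 active = inhibition above a per-plate cutoff, mean inhibition of test wells between control levels plus 3 SD, cut at about 38% in these data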;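 note: cells cotransfected with COUP-TFII expression vector driving the NGFI-A reporter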
# Target sequence (P24468 whole entry, looked up): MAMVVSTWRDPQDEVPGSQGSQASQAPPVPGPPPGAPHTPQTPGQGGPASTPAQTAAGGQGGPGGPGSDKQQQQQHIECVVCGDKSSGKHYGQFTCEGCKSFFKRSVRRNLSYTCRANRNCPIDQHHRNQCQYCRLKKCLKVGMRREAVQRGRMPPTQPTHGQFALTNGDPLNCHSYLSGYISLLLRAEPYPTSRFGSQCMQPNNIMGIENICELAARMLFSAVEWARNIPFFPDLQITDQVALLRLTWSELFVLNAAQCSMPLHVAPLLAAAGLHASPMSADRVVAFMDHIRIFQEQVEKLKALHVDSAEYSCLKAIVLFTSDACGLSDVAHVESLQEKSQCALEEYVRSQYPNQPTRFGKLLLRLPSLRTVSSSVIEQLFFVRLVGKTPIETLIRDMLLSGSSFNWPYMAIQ
# TAG inh: inhibitors of triacylglycerol accumulation; inhibition, % at 12.5 µM; H9c2 cells, Nile Red lipid (TAG) fluorescence; cells loaded with 200 µM oleic acid; actives 0.66% (n = 230,000); AID 651582;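 active = pattern-corrected inhibition of lipid staining of at least 50% with the nuclear-stain viability signal not falling by more than 50%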
# Gli-Sufu antag: blocks Gli-Sufu signaling in a luciferase reporter. Sufu-KO-LIGHT fibroblasts, Gli luciferase reporter luminescence. inhibition, % at 5 µM. actives 0.74% (n = 340,000);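 active = inhibition above about 55%, limit read from the data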
# 697 NFkB inh: lowers PMA/ionomycin-induced NF-kB signal in 697 B cells. inhibition, % at 4 µM. AID 435022. 697 B-cell NF-kB luciferase reporter, 16 h. actives 0.33% (n = 330,000); in the data active = inhibition above about 35%
# Jurkat NFkB inh: lowers PMA/ionomycin-induced NF-kB signal in Jurkat cells | PMA/ionomycin-induced NF-kB luciferase reporter, luminescence | inhibition, % at 4 µM | actives 0.53% (n = 330,000); in the data active = inhibition above about 50%
# H9c2 protect: myocardial damage modulation in H9c2 cells; H9c2 cardiomyocytes, H2O2 injury protection, ATPLite, 2 h; protection from H2O2 cell death, % at 20 µM; actives 0.63% (n = 360,000);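 active = compounds giving at least 50% protection of heart cells from peroxide-induced death in the single-dose screen, raw or plate-pattern-corrected value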
# 697 NFkB conf: inhibitors of the PMA/ionomycin-induced NF-kB reporter in 697 B cells, retest; 697 B-cell NF-kB luciferase, 16 h; inhibition, % at 4 µM; AID 449746; actives 35% (n = 2,000); shares compounds with 697 NFkB inh; in the data active = inhibition mostly above about 28%, no sharp cut-off; inactive = mostly below about 22%
# Numbers stand for hits; . = inactive; / = not tested or not shown.
SMILES,NR2F2 inh,TAG inh,Gli-Sufu antag,697 NFkB inh,Jurkat NFkB inh,H9c2 protect,697 NFkB conf
C#CCN1CC(N(C)CCOC(=O)c2occ3ccccc23)CS1(=O)=O (stereo not drawn),.,/,/,/,/,/,/
Clc1ccc(NC2=NCCCCC2)cc1,.,.,.,36.0,.,.,.
CC(C)C(C#CC1CC1)NCc1ccc2c(c1)OCO2 (stereo not drawn),.,/,/,/,/,/,/
Brc1cc2[nH]cnc2c2ccccc12,.,/,.,38.8,.,.,.
O=C(/C=C/Nc1ccc(F)cc1Br)c1ccccc1,.,.,.,.,.,.,.
Cc1ccc2ccc(C3C(=O)c4ccccc4C3=O)nc2c1,.,/,.,.,.,.,.
CC1=CC(C)(C)Nc2ccc(OC(=O)CN3C(=O)c4ccccc4C3=O)cc21,.,52,.,59,.,.,39
COc1cc(C(=O)N=c2sc3ccccc3n2C)cc(OC)c1OC,.,.,.,.,.,.,/
COc1ccc(/C=C2/CN(Cc3ccc(OC)cc3OC)C3=NC(c4ccc5ccccc5c4)CC(=O)N32)cc1 (stereo not drawn),.,/,/,/,/,/,/
CC1CCN(CCCNC(=O)COc2cc(=O)n(C)c3ccccc23)CC1,.,/,.,36,.,.,23
CCOC(=O)C1CCCc2c1[nH]c1ccc(Cl)cc21 (stereo not drawn),.,/,.,.,.,.,.
C=CCN(C)CC#Cc1ccc(C)cc1,.,/,/,/,/,/,/
O=C(NCc1ccccc1)c1ccc(C(=O)N(C2CCCCC2)C2CCCCC2)cc1,.,/,.,35.0,.,.,.
CCCCNC(=O)O[C@H]1CC[C@@]23CCCN2C(=O)CCC[C@H]3C1,.,/,/,/,/,/,/
CCCc1nc2ccc(NC(=O)c3cccs3)cc2c(=O)n1Cc1ccc(Cl)cc1,.,.,.,.,.,.,/
COCCN1C(=O)/C(=C/c2ccc(Oc3ccc([N+](=O)[O-])cn3)c(OC)c2)SC1=Nc1ccccc1,.,/,.,49.5,.,.,.
COc1ccc(-c2cc(C)no2)cc1S(=O)(=O)N(C)c1ccc(C)c(C)c1,.,/,.,.,.,.,/
Cc1ccsc1/C=C1\CCc2ccccc2C1=O,.,.,.,.,.,.,.
CN(Cc1ccc(F)cc1)C(=O)CN1C(=O)C2(OCCCO2)c2ccccc21,.,/,/,/,/,/,/
O=c1[nH]c(NC2CCN(S(=O)(=O)c3ccccc3C(F)(F)F)CC2)nc2c1CCCC2,.,/,.,44.1,.,.,.
CCOC(=O)N1CCN(C(=O)C[C@H]2C[C@@]3(C(=O)OC)C(=C[C@H](C(C)C)O[C@@H]3C3CC3)N(Cc3ccc(Cl)cc3Cl)C2=O)CC1,.,/,/,/,/,/,/
c1ccc([C@H]2CN3C(=N2)Sc2ccccc23)cc1,.,.,.,.,.,.,.
CS(=O)(=O)N(CC(=O)NC1CCCCCC1)Cc1ccccc1,.,/,.,.,.,.,/
CCc1nc(N=Nc2c(O)[nH]c3ccccc23)c2c3c(sc2n1)CCC3,.,/,/,37.2,.,69.4,.
COC(=O)[C@]12C[C@H](CC(=O)NCCC(C)C)C(=O)N(Cc3cccc4ccccc34)C1=C[C@H](C(C)C)O[C@@H]2C1CC1,.,/,/,/,/,/,/
SMILES,NR2F2 inh,TAG inh,Gli-Sufu antag,697 NFkB inh,Jurkat NFkB inh,H9c2 protect,697 NFkB conf
COc1cc(C(=O)Nc2nc(OC)c(-c3ccccc3)c(OC)n2)cc(OC)c1OC,.,/,.,37.8,.,70.1,.
COc1ccc(Cc2nc(-c3ccc(NC(=O)c4cccnc4)cc3)no2)cc1,.,.,.,51,.,.,33
CCOc1ccc(-c2cc(CCCC(=O)NCCc3ccc(OC)c(OC)c3OC)no2)cc1,.,/,.,37.0,.,.,.
CCn1c(COc2ccc(C)cc2)nnc1SCC(=O)Nc1ccccc1-c1ccccc1,.,/,/,/,/,/,/
CC(C)(C)n1ncc2c(=O)n(CC(=O)c3ccccc3)cnc21,.,.,.,.,.,.,/
Cc1c(NC(=O)/C=C/c2cn(-c3ccccc3)nc2-c2ccccc2)c(=O)n(-c2ccccc2)n1C,.,.,.,35.5,.,.,28.4
COc1cc2[nH]c(=S)n(CC3CCCO3)c(=O)c2cc1OC (stereo not drawn),.,/,.,37,.,.,.
Fc1ccc(C2=Nn3c(nnc3-c3n[nH]c4c3CCC4)SC2)cc1,.,.,.,43.6,.,.,53.4
COc1ccc(N=Nc2ccc3ccccc3c2)c(O)c1,.,/,.,.,.,.,.
CC1CCN(c2ccc(C(=O)OCC(=O)NCCN3C(=O)CSC3=O)cc2[N+](=O)[O-])CC1,.,.,.,37.9,.,.,.
COc1ccc([C@H]2OC(=O)C[C@H]2C(=O)N2CCN(c3ccccc3Cl)CC2)cc1OC,.,/,/,/,/,/,/
O=C(Nc1ccc(-c2csc(Nc3ccc(Cl)cc3)n2)cc1)c1cccc(C(F)(F)F)c1,.,/,.,.,.,/,/
CS(=O)(=O)N1CCC(C(=O)NCC2COc3ccccc3O2)CC1 (stereo not drawn),.,/,/,/,/,/,/
COc1ccc(CN2CCN(S(=O)(=O)c3ccc(NC(C)=O)cc3)CC2)cc1OC,.,/,.,.,.,.,/
COc1ccc(-c2[nH]nc3oc(=O)cc(C)c23)cc1,.,.,.,35.5,.,.,.
CC(C)N1CCCCC(NC(=O)c2cccc(F)c2)C1=O (stereo not drawn),.,/,/,/,/,/,/
Cc1ccccc1Nc1nc(Cl)c(C=O)s1,.,.,.,35,.,.,40
FC(F)Sc1ccc(NC(=S)NC(c2ccccc2)c2ccccc2)cc1,.,.,.,.,.,.,/
Cc1cc(C)cc(NC(=S)NC2CC3CCC(C2)N3Cc2ccco2)c1 (stereo not drawn),.,/,.,.,.,.,/
COC(=O)[C@]12CCCCC=C1N(Cc1ccc(OC)cc1)C(=O)[C@@H]2CC(=O)NCC12CC3CC(CC(C3)C1)C2,.,/,/,/,/,/,/
FC(F)Sc1ccc(NC2=NCCCCC2)cc1,.,/,.,.,.,.,/
CCC(=O)N(C1=C(NC)C(=O)c2ccccc2C1=O)C(C)C,.,.,.,52,.,.,47

# High-throughput results: PubChem, several laboratories
